Assay results as given in PubChem BioAssay (NCI).
This is part of a sample that, as a whole, favours compounds with a hit. Of some 83,000 tested, about 20% had one in any assay.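 Treatment: one concentration, 48 hours, 96-well format. Scoring: percent growth, with anything below 10 considered active.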 Values without a mark were called inactive. Active and inactive are the calls of the source.

Experiments:
Experiment in all cases: NCI-60 one-dose screen, 48 h (100 = growth as untreated, 0 = no growth, -100 = all killed)
NCI-H23 lung = conditions: 10 µM unless noted
NCI-H226 lung = conditions: 10 µM unless noted
NCI-H322M lung = conditions: 10 µM unless noted
HOP-62 NSCLC = conditions: 10 µM unless noted
NCI-H460 lung = conditions: 10 µM unless noted
HOP-92 NSCLC = conditions: 10 µM unless noted
A549/ATCC NSCLC = conditions: 10 µM unless noted
786-0 renal = conditions: 10 µM unless noted
COLO 205 colon = conditions: 10 µM unless noted
DU-145 prostate = conditions: 10 µM unless noted
K-562 leukemia = conditions: 10 µM unless noted
MALME-3M melanoma = conditions: 10 µM unless noted
MDA-MB-231 breast = conditions: 10 µM unless noted
RXF 393 renal = conditions: 10 µM unless noted
SF-268 CNS = conditions: 10 µM unless noted
SF-295 CNS = conditions: 10 µM unless noted
SF-539 CNS = conditions: 10 µM unless noted
M14 melanoma = conditions: 10 µM unless noted
NCI-H522 lung = conditions: 10 µM unless noted
UACC-257 melanoma = conditions: 10 µM

| Compound | growth (NCI-H23 lung) | growth (NCI-H226 lung) | growth (NCI-H322M lung) | growth (HOP-62 NSCLC) | growth (NCI-H460 lung) | growth (HOP-92 NSCLC) | growth (A549/ATCC NSCLC) | growth (786-0 renal) | growth (COLO 205 colon) | growth (DU-145 prostate) | growth (K-562 leukemia) | growth (MALME-3M melanoma) | growth (MDA-MB-231 breast) | growth (RXF 393 renal) | growth (SF-268 CNS) | growth (SF-295 CNS) | growth (SF-539 CNS) | growth (M14 melanoma) | growth (NCI-H522 lung) | growth (UACC-257 melanoma) |
| --- | --- | --- | --- | --- | --- | --- | --- | --- | --- | --- | --- | --- | --- | --- | --- | --- | --- | --- | --- | --- |
| CCCCOc1nc2c(C)cccc2cc1C1CNC(=O)c2ccccc2N1 (stereo not drawn) | 80% | 89% | 105% | 56.2% | 56.2% | 62.6% | 60.1% | 46.2% | 90.8% | 86% | 19% | 86.1% | 65.3% | 78.3% | 66.9% | 52.5% | 68.3% | 54.7% | – | – |
| CN(C)CCCNC(=O)C(c1ccccc1)c1ccccc1 | 93.5% | 106% | 102% | 103% | – | 98% | 89.9% | 102% | 106% | 115% | 95.2% | 104% | 102% | 116% | 107% | 102% | 99.4% | 101% | 89.9% | – |
| c1cc(-c2ccc3c(c2)OCO3)n2nccc2n1 | 104% | 83% | 99.3% | 108% | – | 83.9% | 99.2% | 101% | 113% | 106% | 102% | 104% | 106% | 96.4% | 104% | 99.9% | 89.1% | 109% | 89.7% | 103% |
| CC1CCN(C(=O)CSc2nc3sc4c(c3c(=O)[nH]2)CCCC4)CC1 | 113% | 100% | 104% | 103% | – | 88.2% | 106% | 110% | 112% | 101% | 86.1% | 109% | 105% | 117% | 113% | 88.4% | 98.2% | 109% | 89.9% | – |
| O=C(CCl)NCCNc1nccc(Nc2ccc(S(=O)(=O)Nc3ccccn3)cc2)n1 | 22.6% | 48% | 56.5% | 26% | – | 31.2% | 56.8% | -34.5% (active) | 61.1% | 14.4% | 17% | 10.2% | 2.46% (active) | 36.9% | 9.86% (active) | 36.2% | -15.2% (active) | 3.17% (active) | -63.9% (active) | 31.5% |
| O=C(c1ccccc1)C(Cl)C(Cl)c1ccccc1 (stereo not drawn) | 86.7% | 7.49% (active) | 106% | 110% | – | 75.7% | 92.7% | -17.8% (active) | -40.2% (active) | 45.7% | -1.74% (active) | 4.33% (active) | 25.8% | 17.2% | 82.5% | 104% | 31% | 46.8% | -83.5% (active) | – |
| CCC(=O)Oc1cc(/C=C/C(=O)O[C@H]2C[C@H]3CN4CCc5c([nH]c6cc(OC)ccc56)[C@@H]4C[C@@H]3[C@@H](C(=O)OC)[C@@H]2OC)ccc1OC | 86.7% | 67% | 122% | 89% | – | -1.22% (active) | 80.5% | 70.3% | 69.5% | 82.9% | 39.7% | – | 49.7% | 57.9% | 74.8% | 106% | 84.6% | 82.5% | 84% | 74.9% |
| COc1cc(C2CC(c3c(C)[n+]([O-])c4ccccc4[n+]3[O-])=NN2)cc(OC)c1OC (stereo not drawn) | 99.6% | 100% | 119% | 106% | – | 87.8% | 113% | 102% | 102% | 112% | 106% | 112% | 104% | -20.2% (active) | 112% | 103% | 124% | 101% | 104% | – |
| COc1cc2c3c(c(=O)oc2cc1OS(=O)(=O)c1ccc(C(F)(F)F)cc1)CCCCC3 | 76.8% | 77.8% | 84.9% | 64% | – | 56.8% | 75.4% | 72.2% | 93.1% | 82.4% | 97.3% | 72.1% | 68.6% | 30.1% | 93.4% | 81.9% | 64.9% | 83.7% | 71.6% | 95.6% |
| O=C(O)c1ccc(-n2cc(CNc3ccc(C(F)(F)F)cc3)c(-c3ccccc3)n2)cc1 | 91.6% | 104% | 101% | 90.5% | – | 83.8% | 72.5% | 99.1% | 107% | 95.9% | 80.6% | 91.3% | 102% | 99.4% | 91.4% | 75% | 99.9% | 89% | 94.3% | – |
| COc1cc(CCn2nnc3c(NCCCCO)ncnc32)cc(OC)c1 | 94.5% | 99.3% | 99.3% | 113% | – | 83.8% | 101% | 105% | 109% | 104% | 116% | 111% | 120% | – | 105% | 105% | 111% | 90.3% | 111% | 103% |
| Nc1nc(-c2cc3ccccc3o2)cc(=O)c(=O)[nH]1 | 105% | 95.7% | 95.4% | 96.6% | – | -2.74% (active) | 110% | 107% | 106% | 108% | 103% | 94.3% | 98.3% | – | 96.5% | 109% | 89.3% | 106% | 91.9% | – |
| COc1cccc(C2CC(=O)Nc3c2c(C)nn3-c2nc3ccccc3[nH]2)c1OC (stereo not drawn) | 50.5% | 55.1% | 60% | 57.4% | – | 85.4% | 34.4% | 91.7% | 98.1% | 76.5% | 40.9% | 52.3% | 82.1% | 64.2% | 76.4% | 7.64% (active) | 99.7% | 65.4% | 87.8% | 79.1% |
| CC1=NN2C(=NC3=C(CCC/C3=C\c3ccc(Cl)cc3)C2c2ccc(Cl)cc2)S1 (stereo not drawn) | 97.8% | 101% | 104% | 115% | – | 77.9% | 87% | 97.2% | 109% | 101% | 100% | – | 109% | 106% | 98.6% | 102% | 102% | 92.3% | 83.3% | 106% |
| CCCCCCCCCCn1cc[n+](C)c1 | 28.8% | 30.4% | 57.1% | 38.2% | – | 51.9% | 32.6% | 47.8% | 8.8% (active) | 75.4% | 64.2% | 8.94% (active) | 41.5% | -20.8% (active) | 58.7% | 9.99% (active) | 30.5% | 24.6% | -19.9% (active) | -12.4% (active) |
| CCN1C(=O)N(CC)C2C1NN=c1s/c(=C\c3cccc(F)c3)c(=O)n12 (stereo not drawn) | 33.9% | 105% | 49.6% | 42.2% | – | 29.6% | 27% | 12.2% | -5.47% (active) | 5.59% (active) | 8.99% (active) | 48.7% | 25.8% | – | 58.3% | 9.94% (active) | -9.53% (active) | 47.6% | -0.955% (active) | – |
| COc1cccc2cc(-c3cc4ccccc4[nH]3)c(=NC(=O)c3ccc(Cl)cc3)oc12 | 40.2% | 83.2% | 93.3% | 57.7% | – | -0.489% (active) | 65.5% | 69.5% | 100% | 85.5% | 39.7% | 58.5% | 54.3% | – | 53.5% | 67.3% | 58.2% | -28.9% (active) | 9.69% (active) | – |
